The target in experiment [1] is Myc proto-oncogene protein (Homo sapiens) (UniProt P01106). The experiment in a line: ATG_Myc_CIS: Attagene CIS-FACTORIAL HepG2 Assay for human Myelocytomatosis (Myc) Proto-Oncogene Transcription Factor (AID 2282990). Particulars: HepG2, Attagene cis-reporter transcription factor activity; actives raise or lower the signal. A digest of the protocol: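 Cells of the HepG2 human liver line bear multiple cis-driven reporter transcription units. Reporter mRNA after 24 h exposure is reverse-transcribed, amplified, labelled and resolved by capillary electrophoresis, with gain- or loss-of-signal fitting relative to DMSO.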
Chain of Myc proto-oncogene protein (Homo sapiens) (P01106 whole entry, looked up): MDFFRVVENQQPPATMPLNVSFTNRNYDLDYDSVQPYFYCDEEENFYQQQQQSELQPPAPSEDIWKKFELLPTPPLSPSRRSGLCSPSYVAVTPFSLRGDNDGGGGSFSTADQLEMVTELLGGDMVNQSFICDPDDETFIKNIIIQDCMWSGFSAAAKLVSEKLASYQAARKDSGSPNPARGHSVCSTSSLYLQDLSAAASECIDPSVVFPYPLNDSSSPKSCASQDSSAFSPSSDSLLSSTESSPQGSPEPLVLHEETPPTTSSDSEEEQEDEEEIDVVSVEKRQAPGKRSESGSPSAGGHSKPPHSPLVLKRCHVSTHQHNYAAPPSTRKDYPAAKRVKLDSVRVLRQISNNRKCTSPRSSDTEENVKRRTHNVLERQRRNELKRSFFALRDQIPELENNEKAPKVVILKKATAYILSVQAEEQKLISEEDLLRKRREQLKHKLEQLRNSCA

The nature of experiment [2]: ATG_NRF2_ARE_CIS: Attagene CIS-FACTORIAL HepG2 Assay for human Nuclear Factor Erythroid 2 Related Factor 2 (NFR2) response to Antioxidant Response Elements (ARE) (AID 2282992). To be noted: HepG2 Attagene ARE/NRF2 reporter, transcription factor activity; actives raise or lower the signal. The gist of the method: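 Endogenous transcription factor activity in human liver HepG2 cells is tracked via a cis-element-driven reporter within a multiplexed set. mRNA induction is read by RT-PCR and capillary electrophoresis after 24 h, with DMSO as baseline.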

Experiment [3] in a line: ATG_Oct_MLP_CIS: Attagene CIS-FACTORIAL HepG2 Assay for human Octamer-Binding Transcription Factor (Oct) (AID 2282993). Particulars: HepG2 Attagene cis-factorial Oct reporter, mRNA; actives raise or lower the signal. A digest of the protocol:
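HepG2 cells transiently transfected with cis-element-driven reporter transcription units (endogenous TF activity); 24 h compound exposure. Reporter mRNA quantified by RT-PCR, 6-FAM labelling, HpaI digestion and capillary electrophoresis; bidirectional fit versus DMSO baseline.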

The target in experiment [4] is Cellular tumor antigen p53 (Homo sapiens) (UniProt P04637). In words: ATG_p53_CIS: Attagene CIS-FACTORIAL HepG2 Assay for human p53 Transcription Factor (AID 2282994). Particulars: HepG2 p53 cis-element reporter, Attagene mRNA; actives raise or lower the signal. The gist of the method:
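Steps: transfect HepG2 with multiplexed cis reporter constructs; dose chemicals 24 h; extract RNA, reverse-transcribe, PCR-amplify reporter sequences; FAM-label, HpaI-digest, resolve fragments by CE. Activity fitted both directions relative to DMSO.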

Experiment [5] can be described thus: BSK_3C_TissueFactor: BioMAP Diversity Plus: 3C Assay for Tissue Factor Biomarker Activity (AID 2282997). Particulars: BioMAP 3C HUVEC, tissue factor biomarker readout; actives raise or lower the signal. A digest of the protocol:
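Tissue Factor measured by ELISA, 24 h after treatment of primary HUVEC in the BioMAP 3C setting.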

Experiment [6] can be described thus: BSK_3C_uPAR: BioMAP Diversity Plus: 3C Assay for Urokinase-type plasminogen activator receptor (uPAR) Biomarker Activity (AID 2282998). To be noted: BioMAP 3C HUVEC, uPAR biomarker ELISA; actives raise or lower the signal. A digest of the protocol: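 Primary human umbilical vein endothelial cells, 3C system; surface uPAR measured by ELISA 24 h after dosing. Cytotoxicity via SRB total protein in parallel cultures; bidirectional fit against DMSO.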
On the technique in general: An ELISA detects its analyte on a solid surface through an enzyme-linked reagent.

The nature of experiment [7]: BSK_3C_VCAM1: BioMAP Diversity Plus: 3C Assay for Vascular cell adhesion molecule 1 (VCAM1) Biomarker Activity (AID 2282999). To be noted: BioMAP 3C HUVEC, VCAM1 ELISA, cytokine-stimulated; actives raise or lower the signal. The gist of the method: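 Activity fitted in both directions relative to DMSO, with ELISA measurement of the surface marker on primary HUVEC (3C) at 24 h post-treatment; parallel SRB staining (0.1% SRB, TCA-fixed, 560 nm) flagged overt cytotoxicity.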

The nature of experiment [8]: BSK_4H_Eotaxin3: BioMAP Diversity Plus: 4H Assay for Eotaxin 3 Biomarker Activity (AID 2283000). Particulars: primary human endothelial cells (HUVEC); actives raise or lower the signal. The gist of the method:
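Eotaxin-3 (CCL26) levels were measured by ELISA in HUVEC primary cultures 24 h post-dosing. Gain or loss of signal was fitted in both directions, with DMSO serving as baseline and negative control.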

Experiment [9] has as its target human Peroxisome Proliferator-activated Receptor alpha (PPARa), PPARA (gene 5465) (UniProt Q07869). The experiment in a line: ATG_PPARa_TRANS: Attagene TRANS-FACTORIAL HepG2 Assay for human Peroxisome Proliferator-activated Receptor alpha (PPARa) (AID 2283001; active means hit-call score of the fitted dose curve at least 0.9, where 1 is the maximum). A digest of the protocol:
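Reporter transcripts quantified by RT-PCR plus capillary electrophoresis after 24 h treatment, fitted upward relative to DMSO. Cells: human HepG2 transiently carrying multiple GAL4-UAS reporter units driven by NR-Gal4 chimeras.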

Read-out in experiment [10]: Intercellular Adhesion Molecule 1 (ICAM1), ICAM1 (gene 3383)
The experiment in a line: BSK_3C_ICAM1: BioMAP Diversity Plus: 3C Assay for Intercellular Adhesion Molecule 1 (ICAM1) Biomarker Activity (AID 2283003). To be noted: primary human endothelial cells (HUVEC); actives raise or lower the signal. A digest of the protocol:
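ELISA readout of ICAM1 in human umbilical vein endothelial cells in the 3C system, taken 24 h post-dose. Gain or loss of signal versus DMSO was fitted in both directions, with SRB total-protein staining run in parallel.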

A short description of experiment [11]: BSK_3C_Proliferation: Cell Proliferation Assessment in the BioMAP Diversity Plus: 3C Assay (AID 2283006).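 On AC50: potency may reflect either rise or fall in cell number versus DMSO.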 Particulars: primary human endothelial cells (HUVEC). The gist of the method:
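Proliferation as total protein: sulforhodamine B (0.1%) stain of TCA-fixed subconfluent human umbilical vein endothelial cells, absorbance 560 nm, 48 h after dosing. Activity fitted in both directions against DMSO baseline.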

For experiment [12], the target named is Peroxisome proliferator-activated receptor gamma (Homo sapiens) (UniProt P37231). In words: ATG_PPARg_TRANS: Attagene TRANS-FACTORIAL HepG2 Assay for human Peroxisome Proliferator-activated Receptor-gamma (PPARg) (AID 2283007; active means hit-call score of the fitted dose curve at least 0.9, where 1 is the maximum). A digest of the protocol:
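After 24 h of chemical exposure, transfected HepG2 cells carrying PPARγ-Gal4 chimera reporter constructs are lysed for RNA. Reporter transcripts are measured by RT-PCR and capillary electrophoresis with fluorescent labelling, and gain of signal is fitted versus DMSO.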

In experiment [13] the target is Nuclear receptor subfamily 1 group I member 2 (Homo sapiens) (UniProt O75469). In words: ATG_PXR_TRANS: Attagene TRANS-FACTORIAL HepG2 Assay for human Pregnane X Receptor (PXR) (AID 2283008; active means hit-call score of the fitted dose curve at least 0.9, where 1 is the maximum). The gist of the method:
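HepG2 transfected (FuGene 6) with GAL4-UAS reporter units + PXR-Gal4 chimera; dosed 24 h. Total RNA → oligo(dT) RT → PCR → 6-FAM primer extension → HpaI cut → CE. Gain-of-signal vs DMSO.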

In experiment [14] the target is human Retinoic Acid Receptor gamma (RARg), RARG (gene 5916) (UniProt P13631). The experiment in a line: ATG_RARg_TRANS: Attagene TRANS-FACTORIAL HepG2 Assay for human Retinoic Acid Receptor gamma (RARg) (AID 2283009; active means hit-call score of the fitted dose curve at least 0.9, where 1 is the maximum). A digest of the protocol: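 Transactivation of exogenous RARg-Gal4 fusion measured as reporter transcript induction after 24 h in transfected HepG2 cells. RNA reverse-transcribed, amplified, fluorescently labeled and resolved by capillary electrophoresis; increase relative to DMSO.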
Chain of human Retinoic Acid Receptor gamma (RARg), RARG (gene 5916) (P13631 whole entry, looked up, the tested form may be a part): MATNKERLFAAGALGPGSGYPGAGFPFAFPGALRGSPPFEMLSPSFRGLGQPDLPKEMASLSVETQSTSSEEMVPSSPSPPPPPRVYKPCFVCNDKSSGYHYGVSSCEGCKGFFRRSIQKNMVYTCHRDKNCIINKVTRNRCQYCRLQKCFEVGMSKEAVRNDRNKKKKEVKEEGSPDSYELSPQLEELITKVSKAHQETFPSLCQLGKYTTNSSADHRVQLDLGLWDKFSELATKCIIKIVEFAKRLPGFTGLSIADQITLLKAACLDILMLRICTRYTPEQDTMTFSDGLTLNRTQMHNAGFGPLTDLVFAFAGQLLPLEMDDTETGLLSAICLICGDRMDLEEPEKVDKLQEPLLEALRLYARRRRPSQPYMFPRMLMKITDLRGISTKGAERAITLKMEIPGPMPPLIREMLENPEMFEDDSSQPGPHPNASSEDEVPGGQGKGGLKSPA

Experiment [15] concerns the target Retinoic acid receptor RXR-alpha (Homo sapiens) (UniProt P19793). The experiment in a line: ATG_RXRa_TRANS: Attagene TRANS-FACTORIAL HepG2 Assay for human Retinoid X Receptor alpha (RXRa) (AID 2283012; active means hit-call score of the fitted dose curve at least 0.9, where 1 is the maximum). The gist of the method:
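TRANS format reporting activity of exogenous RXRa-Gal4 chimera in transiently transfected HepG2, 24 h exposure. Reporter transcripts quantified by RT-PCR with capillary electrophoresis, with gain of signal scored relative to DMSO.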

Experiment [16] has as its target human Peroxisome Proliferator-activated Receptor delta (PPARd), PPARD (gene 5467) (UniProt Q03181). The experiment in a line: ATG_PPARd_TRANS: Attagene TRANS-FACTORIAL HepG2 Assay for human Peroxisome Proliferator-activated Receptor delta (PPARd) (AID 2283002; active means hit-call score of the fitted dose curve at least 0.9, where 1 is the maximum). The gist of the method: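 Cell-based TRANS reporter: HepG2, transient MRTU transfection, 24 h exposure. Readout = reporter mRNA (RT-PCR/CE, 6-FAM). Gain-of-signal fit vs DMSO control.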

Experiment [17] deals with human RAR-related Orphan Receptor beta (RORb), RORB (gene 6096) (UniProt Q92753). The experiment in a line: ATG_RORb_TRANS: Attagene TRANS-FACTORIAL HepG2 Assay for human RAR-related Orphan Receptor beta (RORb) (AID 2283010; active means hit-call score of the fitted dose curve at least 0.9, where 1 is the maximum). A digest of the protocol: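 Read-out is reporter mRNA induction, quantified by RT-PCR with fluorescent capillary electrophoresis, 24 h post-dose in transiently transfected HepG2 expressing exogenous NR-Gal4 chimera. Activity fitted upward versus DMSO.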
Chain of human RAR-related Orphan Receptor beta (RORb), RORB (gene 6096) (Q92753 whole entry, looked up, the tested form may be a part): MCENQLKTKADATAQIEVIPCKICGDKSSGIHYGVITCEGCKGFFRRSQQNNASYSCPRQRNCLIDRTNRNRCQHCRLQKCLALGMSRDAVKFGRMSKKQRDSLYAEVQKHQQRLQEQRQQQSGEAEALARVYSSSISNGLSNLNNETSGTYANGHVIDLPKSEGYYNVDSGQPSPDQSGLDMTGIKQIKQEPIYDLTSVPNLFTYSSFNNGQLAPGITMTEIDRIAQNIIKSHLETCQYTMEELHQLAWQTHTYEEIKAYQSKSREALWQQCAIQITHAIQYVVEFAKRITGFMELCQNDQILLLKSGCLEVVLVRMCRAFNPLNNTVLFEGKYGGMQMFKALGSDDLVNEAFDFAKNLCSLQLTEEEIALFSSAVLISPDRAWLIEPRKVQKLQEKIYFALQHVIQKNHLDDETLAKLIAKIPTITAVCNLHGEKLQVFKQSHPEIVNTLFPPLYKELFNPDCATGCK

Experiment [18] is described as follows: ATG_NF_kB_CIS: Attagene CIS-FACTORIAL HepG2 Assay for human Nuclear Factor Kappa B (NF-kB) (AID 2282991). To be noted: HepG2 Attagene cis-factorial NF-kB reporter mRNA; actives raise or lower the signal. A digest of the protocol: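 Readout is reporter transcript level, gain or loss versus DMSO, measured 24 h post-dose via RT-PCR, fluorescent labelling and capillary electrophoresis. Human HepG2 liver cells carried transiently transfected CIS reporter constructs reflecting endogenous factors.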

Where “and” joins values, the source holds several entries; their conditions need not be identical. Identical values can stand only once. Inconclusive results are not listed. The source holds several records for some structures; these can differ, active in one and inactive in another. Calls of active or inactive are those of the source. How the source made its calls, unless noted: active means hit-call score of the fitted dose curve at least 0.9, where 1 is the maximum; inactive means score below 0.9.

Chain of human Peroxisome Proliferator-activated Receptor delta (PPARd), PPARD (gene 5467) (Q03181 whole entry, looked up): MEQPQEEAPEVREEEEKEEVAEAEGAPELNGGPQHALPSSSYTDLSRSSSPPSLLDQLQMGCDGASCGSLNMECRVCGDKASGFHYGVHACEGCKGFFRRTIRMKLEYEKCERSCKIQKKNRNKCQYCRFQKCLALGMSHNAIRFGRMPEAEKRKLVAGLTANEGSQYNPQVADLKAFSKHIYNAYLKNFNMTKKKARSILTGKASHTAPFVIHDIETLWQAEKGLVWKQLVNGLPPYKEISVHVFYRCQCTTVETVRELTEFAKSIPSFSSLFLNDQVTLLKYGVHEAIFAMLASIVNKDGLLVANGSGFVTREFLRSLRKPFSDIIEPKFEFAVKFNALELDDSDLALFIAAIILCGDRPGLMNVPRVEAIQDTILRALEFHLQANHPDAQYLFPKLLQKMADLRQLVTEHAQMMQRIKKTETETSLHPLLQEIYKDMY
Chain of Cellular tumor antigen p53 (Homo sapiens) (P04637 whole entry, looked up, the tested form may be a part): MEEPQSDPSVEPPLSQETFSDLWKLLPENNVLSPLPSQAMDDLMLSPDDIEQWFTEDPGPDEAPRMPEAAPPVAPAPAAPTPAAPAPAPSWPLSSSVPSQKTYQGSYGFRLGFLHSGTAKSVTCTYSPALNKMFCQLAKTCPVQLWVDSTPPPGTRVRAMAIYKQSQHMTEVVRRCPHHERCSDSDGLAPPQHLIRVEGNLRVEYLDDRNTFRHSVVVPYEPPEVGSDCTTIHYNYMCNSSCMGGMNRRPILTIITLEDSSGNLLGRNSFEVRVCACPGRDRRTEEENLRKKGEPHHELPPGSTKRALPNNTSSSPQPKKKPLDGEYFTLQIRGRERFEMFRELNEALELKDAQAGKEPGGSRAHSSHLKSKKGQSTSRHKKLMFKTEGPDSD
Chain of Nuclear receptor subfamily 1 group I member 2 (Homo sapiens) (O75469 whole entry, looked up, the tested form may be a part): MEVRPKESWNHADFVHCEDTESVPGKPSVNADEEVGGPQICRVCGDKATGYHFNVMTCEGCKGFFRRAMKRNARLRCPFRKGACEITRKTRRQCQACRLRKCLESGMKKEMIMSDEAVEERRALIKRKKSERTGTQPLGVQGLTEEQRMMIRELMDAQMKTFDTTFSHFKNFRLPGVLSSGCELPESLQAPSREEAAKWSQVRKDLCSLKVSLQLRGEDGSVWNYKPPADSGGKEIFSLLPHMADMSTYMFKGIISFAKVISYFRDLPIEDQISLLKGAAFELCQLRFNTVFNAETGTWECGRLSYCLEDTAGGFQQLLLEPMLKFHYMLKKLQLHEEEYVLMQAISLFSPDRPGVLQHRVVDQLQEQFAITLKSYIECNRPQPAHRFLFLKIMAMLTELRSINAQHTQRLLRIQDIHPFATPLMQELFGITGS
Chain of Peroxisome proliferator-activated receptor gamma (Homo sapiens) (P37231 whole entry, looked up, the tested form may be a part): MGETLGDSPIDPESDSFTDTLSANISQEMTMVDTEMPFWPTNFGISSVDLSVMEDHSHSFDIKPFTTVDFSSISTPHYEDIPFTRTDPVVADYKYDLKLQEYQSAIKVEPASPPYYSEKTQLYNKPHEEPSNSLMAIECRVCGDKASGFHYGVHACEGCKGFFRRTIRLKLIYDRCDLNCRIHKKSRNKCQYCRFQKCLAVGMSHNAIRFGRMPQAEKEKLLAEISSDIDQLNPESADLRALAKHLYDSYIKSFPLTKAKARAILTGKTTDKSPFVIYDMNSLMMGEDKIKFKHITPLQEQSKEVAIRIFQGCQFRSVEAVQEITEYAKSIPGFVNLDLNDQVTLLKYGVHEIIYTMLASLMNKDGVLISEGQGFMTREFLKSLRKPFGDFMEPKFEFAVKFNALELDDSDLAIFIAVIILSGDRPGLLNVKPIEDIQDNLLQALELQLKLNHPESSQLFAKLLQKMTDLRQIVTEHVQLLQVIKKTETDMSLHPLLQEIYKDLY
Chain of Retinoic acid receptor RXR-alpha (Homo sapiens) (P19793 whole entry, looked up, the tested form may be a part): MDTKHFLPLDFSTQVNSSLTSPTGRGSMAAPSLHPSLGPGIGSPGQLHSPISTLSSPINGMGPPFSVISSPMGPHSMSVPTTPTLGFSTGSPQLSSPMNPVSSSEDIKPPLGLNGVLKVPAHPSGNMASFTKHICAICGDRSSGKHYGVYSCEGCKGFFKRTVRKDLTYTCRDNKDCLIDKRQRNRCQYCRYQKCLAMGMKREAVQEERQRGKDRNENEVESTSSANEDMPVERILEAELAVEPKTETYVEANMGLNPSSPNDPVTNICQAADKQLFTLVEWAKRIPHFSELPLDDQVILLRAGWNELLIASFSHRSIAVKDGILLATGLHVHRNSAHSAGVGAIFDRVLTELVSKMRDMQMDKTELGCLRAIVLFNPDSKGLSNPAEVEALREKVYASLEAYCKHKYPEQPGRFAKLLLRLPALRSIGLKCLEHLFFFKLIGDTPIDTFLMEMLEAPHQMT
Chain of human Peroxisome Proliferator-activated Receptor alpha (PPARa), PPARA (gene 5465) (Q07869 whole entry, looked up, the tested form may be a part): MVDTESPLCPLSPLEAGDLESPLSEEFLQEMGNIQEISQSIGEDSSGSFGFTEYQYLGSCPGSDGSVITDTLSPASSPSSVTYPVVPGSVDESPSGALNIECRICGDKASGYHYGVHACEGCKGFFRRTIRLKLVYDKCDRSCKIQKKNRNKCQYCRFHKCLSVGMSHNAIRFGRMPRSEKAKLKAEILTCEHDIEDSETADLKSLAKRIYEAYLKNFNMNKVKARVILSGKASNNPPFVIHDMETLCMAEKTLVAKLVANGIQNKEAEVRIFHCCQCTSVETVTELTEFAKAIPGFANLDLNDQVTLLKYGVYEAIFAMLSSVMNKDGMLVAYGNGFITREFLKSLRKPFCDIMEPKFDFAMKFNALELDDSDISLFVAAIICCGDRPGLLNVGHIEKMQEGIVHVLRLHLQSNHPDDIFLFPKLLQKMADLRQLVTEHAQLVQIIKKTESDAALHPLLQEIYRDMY

As usually defined, the AC50 is the concentration at which the activity in the assay is half-maximal. Take `CCC(=O)C(CC(C)N(C)C)(c1ccccc1)c1ccccc1` (stereo not drawn): the result in experiment [1], in [2], in experiment [3], in [5], in experiment [6] and in [7] was inactive. Further, the result in [8], in [9], in [10], in experiment [11], in experiment [12] and in experiment [13] was inactive. Also, the molecule was classed as inactive in [14] and in experiment [15]. In addition, the AC50 in [4] is 48.9 µM (active).
Regarding `c1ccc(N=NNc2ccccc2)cc1`, the AC50 was 168 µM (active) in [1]; 30.9 µM (active) in experiment [2]; 117 µM (active) in [3]; 65.7 µM (active) in experiment [12]; 33.6 µM (active) in [13]. For the same molecule, the molecule was classed as inactive in [4], in experiment [9], in [16], in experiment [14] and in experiment [15].
Take `ClCc1ccccn1`: the result in experiment [1], in [4], in experiment [9], in experiment [16], in [13] and in [17] was inactive. Further, the molecule was called inactive in [15]. Besides, the AC50 in experiment [2] is 44.3 µM (active); in experiment [3], 59.6 µM (active).
Consider `C[C@@H]1C[C@@H]([C@H](O)CC2CC(=O)NC(=O)C2)C(=O)[C@@H](C)C1`, for which the result in experiment [1], in [3], in [4], in [9], in [16] and in experiment [12] was inactive. For the same molecule, the molecule was called inactive in [13], in experiment [17] and in [15]. Also, the AC50 in experiment [18] was 17.9 µM (active) [middle of 4 runs]; in [3], 24.1 µM (active) and 25.4 µM (active); in experiment [4], 1.24 µM (active) and 2.34 µM (active) and 1.67 µM (active); in experiment [5], 2.05 µM (active); in experiment [6], 5.3 µM (active); in [7] it was 12.4 µM (active). The half-maximal activity concentration (AC50) in experiment [8] was 9.12 µM (active); in experiment [10], 12.5 µM (active); in experiment [11], 2.9 µM (active); in [12], 23.4 µM (active).
